# The source made the active and inactive calls. Rule for the calls: active = hit-call score of the fitted dose curve at least 0.9, where 1 is the maximum; inactive = score below 0.9.
# Experiment: CCTE_Mundy_HCI_Cortical_Synap_Neur_Matur_CellBodySpotCount: CCTE's Synaptogenesis and Neurite Maturation Assay in rat cortical cells for Cell Body Spot Count, Mundy Lab (AID 2284223)
# How it was run: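 Primary rat cortical cultures, AraC added at DIV 5; dosed DIV 7 through DIV 12 […]. Fixed, stained for MAP2 and synaptophysin with Hoechst; cell body-associated synaptophysin puncta per neuron counted by high-content imaging, loss vs DMSO.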
SMILES,outcome,AC50
CS(=O)(=O)c1ccc(C(=O)C2C(=O)CCCC2=O)c(Cl)c1COCC(F)(F)F,inactive,–
Cc1cc(C(F)(C(F)(F)F)C(F)(F)F)ccc1NC(=O)c1cccc(I)c1C(=O)NC(C)(C)CS(C)(=O)=O,inactive,–
Cc1ccccc1OP(=O)(Oc1ccccc1C)Oc1ccccc1C,–,4.04 µM (active)
CC1(C)[C@H](C(=O)O[C@H](C#N)c2cccc(Oc3ccccc3)c2)[C@@H]1/C=C(\Cl)C(F)(F)F,–,3.52 µM (active)
OC(Cc1ccccc1Cl)(Cn1[nH]cnc1=S)C1(Cl)CC1 (centres undefined),inactive,–
CCOCn1c(-c2ccc(Cl)cc2)c(C#N)c(Br)c1C(F)(F)F,–,18.9 µM (active)
CNC(=O)CSP(=O)(OC)OC,inactive,–
NC(=O)c1ccc(N)nc1,inactive,–
CC(C)[C@@H](Nc1ccc(C(F)(F)F)cc1Cl)C(=O)OC(C#N)c1cccc(Oc2ccccc2)c1 (some centres undefined),inactive,–
